# HT1080-NT tox: kills 2HG-producing HT-1080-NT fibrosarcoma cells; 360,000 tested, 1.6% active; HT-1080-NT fibrosarcoma viability, CellTiter-Glo ATP luminescence, 48 h; AID 686970; Potency, µM (top dose mostly 46.1 µM), without a hit: top-dose activity, negative = less viability, most hits filed as cytotoxic;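 further: NT is the 2HG producing partner of a matched IDH1 knockdown line; potency means the concentration at half of the fitted maximal effect; 0% = DMSO-treated cells and -100% = media-only wells without cells; nearly all actives have a fitted effect of over 55% in size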
#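 Fibrosarcoma NT cells, 750 per well in 5% FBS RPMI, were exposed to compound for 48 hours. Viability: CellTiter-Glo luminescence.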
# IL-1B inflam inh: inflammasome signaling inhibition, IL-1 beta readout | activity change, % at 57.5 µM | THP-1 LPS/ATP IL-1B secretion, AlphaLISA, 16 h; active compounds read low | 360,000 tested, 4.7% active; in the data active means activity change below about -50%; inconclusive means mostly about -30% to -49%
#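 Secreted IL-1B measured by AlphaLISA bead assay after 16 h compound exposure of THP-1 cells; compounds (final up to 57.5 uM) added 1 h before LPS (250 ng/mL) and ATP (1.25 mM) stimulation; lower signal means less secretion.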
# DT40 TDP1 no CPT: qHTS for Inhibitors of human tyrosyl-DNA phosphodiesterase 1 (TDP1): qHTS in cells in absence of CPT; DT40 Tdp1-/- hTDP1 cells, no CPT, ATP luminescence, 48 h; Potency, µM (top dose mostly 46.2 µM), for the others: at the highest dose activity change, negative = growth inhibition, actives largely listed as inhibitors; 420,000 tested, 15% active; AID 686978, 2013; further: potency means the concentration at half of the fitted maximal effect; nearly all actives have a fitted effect of over 55% in size
#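 Stably hTDP1-transfected Tdp1-null chicken DT40 cells were treated with library compounds minus camptothecin and grown for at least 48 hr at 37 °C, after which cellular ATP was quantified by luminescence.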
# HT1080 IDH1KD tx: HT-1080 IDH1 knockdown cell toxicity (counter line) | HT-1080 IDH1 knockdown viability, ATP luminescence, 48 h | Potency, µM (highest dose often 46.1 µM), for the others: at the top dose activity, negative = toxicity, actives largely listed as cytotoxic | 360,000 tested, 2% active | AID 686971;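 further: potency means the concentration at half of the fitted maximal effect; 0% = DMSO wells and -100% = cell-free medium wells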
#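 After a 2 h attachment period, IDH1KD HT-1080 cells took pin-transferred compound for 48 h at 37 °C; ATP-based luminescence after 10 min room-temperature reagent incubation reported viability.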
# DT40 TDP1 CPT: DT40-hTDP1 cell growth loss with CPT | chicken DT40 Tdp1-/-;hTDP1 cells + 20 nM CPT, ATP luminescence, 48 h | Potency, µM (doses to about 46.2 µM), without a hit: at the top dose activity change, negative = growth inhibition, actives largely listed as inhibitors | 420,000 tested, 12% active; further: potency means the concentration at half of the fitted maximal effect; nearly all actives have a fitted effect of over 55% in size
#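 Chicken DT40 Tdp1-/- cells complemented with human TDP1, 400 cells/well, exposed to compounds plus 20 nM camptothecin for at least 48 h at 37 C; viability read as ATP content by CellTiter-Glo luminescence.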
# The depositor's hits bear a star; i = inactive; ? = inconclusive; / = no result shown. Most compounds without a hit are left out; they make up all but 19% or so of the library. Unless noted, the call rests on the fitted dose curve; in most records, active means well fitted curve in the direction sought with a large enough effect; inconclusive means small, poorly fitted or top-dose-only effect, or another doubt; inactive means no such curve, though single readings can be large; an effect the other way counts as inactive or inconclusive. Unless noted, on the % scale 0 is the no-effect control and ±100 the full control effect.
SMILES,HT1080-NT tox,IL-1B inflam inh,DT40 TDP1 no CPT,HT1080 IDH1KD tx,DT40 TDP1 CPT
CCN1CCc2c(sc(NC(=O)c3ccc(S(=O)(=O)N(C)CC4CCCO4)cc3)c2C(N)=O)C1 (stereo unspecified),-3%,i,21µM*,-10%,-36%
COc1ccc(N2C(=O)CC(Nc3ccc(C)cc3)C2=O)cc1 (stereo unspecified),-5%,-3,-3%,0%,4%
CCN(CC)c1ccc(NC(=O)c2ccccc2)cc1S(=O)(=O)Nc1ccccc1OC,-2%,-26,16µM*,-20%,?
COc1ccccc1CNC(=O)Cn1c(=O)ccc2cc(S(=O)(=O)N3CCC(C)CC3)ccc21,/,/,?,/,23µM*
COc1ccc(-c2csc(NC(=O)CCN3C(=O)C4CC=CCC4C3=O)n2)cc1OC (stereo unspecified),0%,-25,18µM*,-4%,21µM*
COCCCNC(=O)N1CCN(c2nnc(C)c3c(C)n(-c4ccc(Cl)cc4)nc23)CC1,/,/,-12%,/,-10%
Cc1c(C(=O)NCC(C)(C)N2CCOCC2)cnn1-c1ncc2c(n1)-c1ccccc1CC2,/,/,-27%,/,?
CCNc1ncc2nc(-c3ccccc3)c(=O)n(Cc3cccs3)c2n1,/,/,-12%,/,1%
CCOc1ccccc1NC(=O)CC1Nc2cc(C)c(C)cc2NC1=O (stereo unspecified),-2%,35,?,-14%,18µM*
CN1/C(=C\C(=O)COC(=O)C2COc3ccccc3O2)C(C)(C)c2ccccc21 (stereo unspecified),-12%,-2,?,-22%,12µM*
COc1ccc(NC(=O)c2ccccc2NS(C)(=O)=O)cc1OC,-7%,0,10µM*,-2%,21µM*
CCN1CCN(c2sc(S(=O)(=O)CC)nc2S(=O)(=O)c2ccc(Cl)cc2)CC1,-2%,-66*,-10%,-12%,-3%
Cc1ccc(-n2ccnc(NCc3cccs3)c2=O)cc1C,/,/,13µM*,/,?
Cc1ccc(-n2c(-c3ccccc3)c[n+]3c2CCC3)cc1,?,-73*,0.65µM*,5.8µM*,1µM*
O=C(NC(O)C(=O)c1ccc(F)cc1)c1ccc(F)cc1 (stereo unspecified),3%,7,?,1%,?
Cc1cccc(N(C(=O)c2cnc3n(c2=O)CCS3)C2CCCCC2)c1,-7%,6,?,-5%,12µM*
CCCCC(NC(C)=O)c1nc2ccccc2n1CCC (stereo unspecified),-3%,16,5.8µM*,-4%,?
CCOc1ccccc1CNC(=O)c1oc2c(c1C)-c1[nH]ncc1CC2,/,/,16µM*,/,16µM*
COc1ccccc1NC(=O)C(C)OC(=O)/C(=C/c1ccccc1)NC(C)=O (stereo unspecified),-7%,32,-16%,-14%,-1%
CCN(CCO)Cc1csc2ccc(C(C)(C)C)cc12,-1%,-57*,?,7%,?
O=C(CN1CCN(S(=O)(=O)c2ccc(Cl)cc2)CC1)NC1CC1,6%,40,29%,8%,-29%
COc1ccc(C(C#N)=Cc2cccc(OC)c2OC)cc1,-8%,6,23µM*,-9%,?
COc1ccccc1CNC(=O)c1ccc2nc(CCc3ccccc3)oc2c1,/,/,-26%,/,?
COc1cc2oc(=O)cc(CN3CCCCC3)c2cc1Cl,27%,8,-21%,22%,0%
Cc1ccc(NS(=O)(=O)c2ccc(C(=O)N3CCC3)cc2)cc1,-5%,41,?,-14%,?
O=C(Nc1nc2ccccc2n1Cc1ccc(Cl)cc1)c1ccco1,-12%,-3,-27%,-13%,?
CCOC(=O)c1ccc(N2C(=O)C(CC(N)=O)N(CCc3ccc(OC)c(OC)c3)C2=S)cc1 (stereo unspecified),9%,33,10%,-2%,17%
